Screening results deposited in PubChem by several laboratories.
MEKK2 mut-MEK5: signal of MEK5 binding to mutant human MEKK2 PB1 domain. bead flow cytometry, Alexa488-MEK5 binding to MEKK2 mutant. percent response, % at 10 µM. 290,000 compounds, 0.35% hits; in the data active means percent response above about 24%, passing the limit was not always enough
TMEM16A act: mouse TMEM16A channel activation, primary screen | Q8BHY3 | HEK293 TMEM16A/YFP-H148Q/I152L, iodide quench fluorescence; hits give low values | B-score at 10 µM | 340,000 compounds, 0.3% hits;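 active means fluorescence-ratio B-score plate-corrected deviation score at least 3 library SD below zero, with starting fluorescence score within 5 deviations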;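 further: channel opened by trigger with iodide after compound preincubation; score built on the fluorescence ratio of max minus min over baseline; more negative score means more quench and so TMEM16A activation or potentiation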
ANO1 block: mouse TMEM16A channel inhibition, primary screen. Q8BHY3. HEK293 TMEM16A/YFP iodide influx fluorescence, ionomycin. normalized B-score (activity score, 25-100; higher = stronger inhibition) at 10 µM. 310,000 compounds, 1.2% hits;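 active means ratio plate-corrected score three or more library SD toward inhibition, starting fluorescence score within five deviations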;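 further: score derived from kinetic fluorescence span divided by baseline fluorescence per well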
MEKK2wt PB1 HTS: raises or lowers MEK5 binding to wildtype human MEKK2 PB1 domain; Q9Y2U5; bead flow cytometry, Alexa488-MEK5 binding to MEKK2 WT; actives lie on both sides; binding response (% of control), % at 10 µM; 290,000 compounds, 1.1% hits; AID 1531; in the data active means binding response below about 67% or above about 130%
NTR1 agonist: NTR1 (human) agonism; NTR1-U2OS beta-arrestin-GFP spot imaging, agonist mode; P30989; AID 493036; activation, % at 20 µM; 330,000 compounds, 0.17% hits;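 active means activation at or above 40% of the spot to cytoplasm intensity ratio, with at least 20 cells analyzed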;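 further: 0% = DMSO without peptide and 100% = 100 nM NTR1 peptide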
MEKK3 PB1 HTS: MEKK3-MEK5 PB1 interaction, increase or decrease; Q99759; bead-based flow cytometry, Alexa488-MEK5 binding to MEKK3; actives lie on both sides; 0 = blocked by unlabeled MEK5, 100 = vehicle; binding response (% of control), % at 10 µM; 290,000 compounds, 1.4% hits; AID 1529;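 active means binding response more than 3 SD above or below the average of its plate-row segment, actives on both sides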;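 further: Alexa488 bead fluorescence after subtracting the streptavidin-only scavenger bead signal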
NTR1 ag conf: confirmation of agonists of human NTR1. shares compounds with NTR1 agonist. NTR1-U2OS beta-arrestin-GFP translocation imaging. activation, % at 20 µM. 480 compounds, 38% hits;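 active means mean activation at 20 µM of at least 40%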;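 further: 0% = DMSO without peptide and 100% = 100 nM NTR1 peptide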
Numbers without * were called inactive; i = inactive; . = no result shown. Most compounds without a hit are left out; they make up all but 3.4% or so of the library.

SMILES	MEKK2 mut-MEK5	TMEM16A act	ANO1 block	MEKK2wt PB1 HTS	NTR1 agonist	MEKK3 PB1 HTS	NTR1 ag conf
COc1ccc(-c2nc(-c3ccccc3)ncc2S(C)(=O)=O)cc1	-22.0	i	i	75.0	2.7	79.0	.
COc1ccc(CNc2ncnc3c2[nH]c2ccccc23)cc1	-13.0	i	i	95.0	4.7	93.0	.
CCOc1ccc(-c2nnn(CC#N)n2)cc1OC	2.0	i	i	110.0	1.9	103.0	.
O=C(/C=C\c1ccccc1)NCC(=O)N/N=C/c1ccc(O)cc1O	-3.0	i	i	98.0	66.3*	101.0	55.1*
FC(F)(F)c1cccc(N2CCN(c3ccc4nnc(-c5ccccc5)n4n3)CC2)c1	5.0	i	i	108.0	58.4*	99.0	10.4
COc1ccc(-n2ncc3c(N4CCN(Cc5ccccc5)CC4)ncnc32)cc1	2.0	i	i	105.0	67.1*	108.0	56.1*
CC(C)(CC(=O)O)CC(=O)N1CCCN(c2nccc(C(F)(F)F)n2)CC1	-6.0	i	i	95.0	0.0	96.0	.
Cc1ccc(NC(=O)c2nc[nH]c2C(=O)N[C@H](C)c2ccccc2)cc1	.	i	.	.	41.3*	.	13.3
Oc1ccc(C2=NN(c3ccccc3)C(c3ccc(F)cc3)C2)cc1 (stereo unspecified)	4.0	i	i	99.0	60.7*	104.0	11.2
COc1ccc(OC)c(CN2CCN(Cc3cccc4ccccc34)CC2)c1	15.0	i	i	119.0	1.2	101.0	.
NC(=S)Nc1cccc2[nH]ccc12	-7.0	i	i	96.0	1.7	99.0	.
CC(C)(C)C1CCc2c(sc(NC(=O)CSc3ncn[nH]3)c2C#N)C1 (stereo unspecified)	1.0	i	i	99.0	41.3*	94.0	31.2
COc1cc(OC)c2cc(C(=O)N/N=C/c3cccc(OC)c3O)[nH]c2c1	3.0	i	i	107.0	60.2*	103.0	72.7*
CC(=O)Nc1ccc(SCC(=O)c2cc(C)n(-c3ccccc3F)c2C)cc1	-2.0	i	i	96.0	7.5	98.0	.
COc1ccc(-c2nnc(SCC(=O)c3ccc(O)cc3O)o2)cc1	2.0	i	i	102.0	0.8	105.0	.
COCCCNC(=O)C1CCN(C(=O)c2cc3sccc3n2Cc2ccc(F)cc2)CC1	.	i	i	.	1.1	.	.
O=C(Cn1cnc([N+](=O)[O-])c1)NCCc1ccccc1	-1.0	i	i	102.0	-0.2	105.0	.
COc1ccc(C(C[N+](=O)[O-])c2c(C)[nH]n(-c3ccccc3)c2=O)cc1 (stereo unspecified)	4.0	i	i	107.0	42.3*	104.0	25.2
CN(C)CCP(=O)(c1ccccc1)c1ccccc1	-1.0	i	i	96.0	-0.7	96.0	.
Fc1cnc(N/N=C/c2ccc(-c3ccc(Br)cc3)o2)nc1N1CCOCC1	-2.0	i	i	98.0	40.9*	98.0	24.3
CCCCCn1nc(C(=O)OCc2nc(N)nc(Nc3ccccc3)n2)c2ccccc2c1=O	.	i	.	.	9.3	.	.
CCCCNc1c(-c2cccc(-c3cc(C(C)=O)cs3)c2)nc2ccc(C)cn12	.	i	i	.	40.6*	.	22.4
O=C(Nc1ccc2c(c1)OCO2)c1ccc(N2CCCC2)c([N+](=O)[O-])c1	4.0	i	i	102.0	2.8	97.0	.
O=C(c1cccc(N2C(=O)C3C4C=CC(C4)C3C2=O)c1)N1CCN(c2ccccc2)CC1 (stereo unspecified)	-11.0	i	i	81.0	-0.2	71.0	.
CC(C)(C)OC(=O)NCCCC[C@@H](C(=O)NCCCCCCCCCCC(=O)N1CCN(C(=O)OC(C)(C)C)CC1)n1cc(CCCC(=O)O)nn1	.	i	i	.	-0.5	.	.
SMILES	MEKK2 mut-MEK5	TMEM16A act	ANO1 block	MEKK2wt PB1 HTS	NTR1 agonist	MEKK3 PB1 HTS	NTR1 ag conf
CCN(CC)S(=O)(=O)c1ccc(/C=C/C(=O)NC2CCCCC2)cc1	-6.0	i	i	96.0	1.4	99.0	.
O=C(N[C@@H](Cc1ccccc1)C(=O)OCc1ccccc1)c1nc[nH]c1C(=O)N1CCc2ccccc2C1	-4.0	i	i	94.0	48.1*	99.0	10.2
C[C@H](NC(=O)c1nc[nH]c1C(=O)N[C@@H](Cc1ccccc1)C(=O)OC(C)(C)C)C(=O)OCc1ccccc1	-11.0	i	i	96.0	41.1*	97.0	13.5
COc1cccc(/C=N/NC(=O)c2cc3c(OC)ccc(OC)c3[nH]2)c1O	-5.0	i	i	95.0	0.0	99.0	.
CCOC(=O)c1ccc(NC(=O)c2ccc(C)c(S(=O)(=O)N3CCOCC3)c2)cc1	9.0	i	i	113.0	52.2*	112.0	69.8*
Cn1cc(S(=O)(=O)Nc2cccc3ccccc23)c(=O)n(C)c1=O	8.0	i	i	106.0	0.8	106.0	.
O=C(NNc1c2ccccc2nc2ccccc12)c1ccccc1O	1.0	i	i	101.0	49.5*	100.0	3.5
Cc1ccccc1N(CC(=O)Nc1ccc(S(=O)(=O)N2CCOCC2)cc1)S(C)(=O)=O	-6.0	i	i	86.0	2.0	91.0	.
CCOC(=O)c1c(C)[nH]c(C(=O)OCC(=O)Nc2sccc2C(N)=O)c1C	.	i	100*	.	44.4*	.	41.0*
CCC(COC)Oc1cc(NCc2ccccc2)c2ncn(C(C)C)c2c1 (stereo unspecified)	.	i	.	.	44.4*	.	8.8
CCc1ccc([C@@H]2CC=C(C(=O)O)[C@H](c3ccccc3)N2S(=O)(=O)c2ccc(C)cc2)cc1	.	i	i	.	2.4	.	.
COc1ccc(Cl)cc1Nc1nc2ccc(C)cc2n2cnnc12	4.0	i	i	96.0	46.5*	103.0	31.2
CC(C)(O)c1cc2ccc(C#Cc3ccsc3)cc2c(=O)o1	.	i	.	.	2.3	.	.
O=C(Cc1cccs1)Nc1nc(-c2ccc(F)c(F)c2)cs1	-5.0	i	i	95.0	51.7*	98.0	-2.2
O=CC1=C(c2ccccc2)Oc2ccccc2O1	8.0	i	i	107.0	44.1*	110.0	62.3*
CC(C)C(NC(=O)OCc1ccccc1)C(=O)N1CCOCCOCCOCC1 (stereo unspecified)	-14.0	i	i	57.0	-0.9	55.0	.
COc1ccccc1N1CCN(C(=O)c2ccc3c(c2)CCN3S(C)(=O)=O)CC1	2.0	i	i	101.0	-0.2	100.0	.
